In PubChem BioAssay (EPA / NIEHS) one finds outcome and AC50 data, which are given here for eight molecules.

Test [1] in a line: APR_HepG2_CellCycleArrest_24hr: Apredica 24-hour HepG2 Assay for Cell Cycle Arrest (AID 2282905).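 Also: cell cycle arrest scored as ratio of 2N to 4N nuclear DNA content.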 Conditions: imaging, actives raise or lower the signal. The method in brief:
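Compounds (0.39 to 200 uM, final DMSO 0.5% v/v) are applied to HepG2 cells for 24 hours; cells are then fixed, permeabilized and nuclei labeled with Hoechst 33342. Automated imaging measures DNA content, and activity is fitted in both directions against DMSO.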

A short description of test [2]: APR_HepG2_NuclearSize_24hr: Apredica 24-hour HepG2 Assay for Nuclear Size (AID 2282907). Conditions: high-content imaging, actives raise or lower the signal. The method in brief: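 Nuclear size is measured by fluorescence high-content imaging of Hoechst-labelled HepG2 nuclei after 24 hr of treatment (0.39–200 uM, 0.5% DMSO). Cells are fixed in 3.7% formaldehyde before staining, and DMSO serves as the baseline for bidirectional curve fitting.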

The nature of test [3]: APR_HepG2_CellLoss_24hr: Apredica 24-hour HepG2 Assay for Cell Loss (AID 2282908).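 As to AC50: fit in both directions so a hit may be cell loss or gain.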 Conditions: high-content imaging. The method in brief: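 Nuclear count serves as the viability measure: treated cells are fixed, permeabilized and labelled with Hoechst 33342, and six images per well are analysed to identify valid nuclei. Doses span 0.39–200 uM, and activity in either direction is scored against DMSO.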

Test [4] is described as follows: APR_HepG2_MicrotubuleCSK_24hr: Apredica 24-hour HepG2 Assay for Microtubule CSK Stabilty (AID 2282909). Conditions: HepG2 microtubule cytoskeleton imaging, actives raise or lower the signal. The method in brief:
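Compounds were applied to HepG2 cells for 24 hours across 0.39–200 uM in duplicate, with final DMSO at 0.5% v/v. Fixed, permeabilized cells were labeled for alpha-tubulin and nuclei, and tubulin fluorescence was quantified by imaging, fitted bidirectionally against DMSO.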

The nature of test [5]: APR_HepG2_MitoMembPot_24hr: Apredica 24-hour HepG2 Assay for Mitochondrial Membrane Potential (AID 2282911). Conditions: imaging, actives raise or lower the signal. The procedure, abridged: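 Cells are dosed for 24 hr across 0.39 to 200 uM with solvent held at 0.5% DMSO. They are then stained with 250 nM MitoTracker Red CMXRos for 30 min, fixed in 3.7% formaldehyde and imaged.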

Test [6] in a line: APR_HepG2_MitoMass_24hr: Apredica 24-hour HepG2 Assay for Mitochondrial Mass (AID 2282912). Conditions: high-content imaging, actives raise or lower the signal. The procedure, abridged: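 After 24 hr of treatment at 0.39 to 200 uM, HepG2 cells take up 250 nM MitoTracker Red CMXRos for 30 min and are then fixed with 3.7% formaldehyde. Per-well images are quantified, and any change in either direction is scored against solvent.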

The nature of test [7]: APR_HepG2_p53Act_24hr: Apredica 24-hour HepG2 Assay for p53 Activation (AID 2282913).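 Also: p53 protein immunofluorescence averaged per cell in HepG2 with Hoechst nuclei.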 As to conditions: high-content imaging, actives raise or lower the signal. The procedure, abridged:
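Human HepG2 liver cells; 24 hr cpd treatment, 0.39–200 uM, 0.5% DMSO final. Fixed in 3.7% formaldehyde, permeabilized with 0.5% Triton X-100, stained with anti-p53/Cy5 plus Hoechst 33342. Six images per well at 20x; gain or loss vs DMSO.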

A short description of test [8]: APR_HepG2_CellCycleArrest_72hr: Apredica 72-hour HepG2 Assay for Cell Cycle Arrest (AID 2282914). Conditions: high-content imaging, actives raise or lower the signal. The procedure, abridged: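 Read-out is Hoechst-stained nuclear DNA content measured by automated fluorescence imaging (20x, six images per well), fitted in both directions relative to DMSO. Human HepG2 liver cells received 0.39–200 uM compound for 72 hr at 0.5% v/v DMSO.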

A short description of test [9]: APR_HepG2_CellLoss_72hr: Apredica 72-hour HepG2 Assay for Cell Loss (AID 2282915). As to conditions: high-content imaging. The procedure, abridged:
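HepG2 cells exposed 72 h to compound at 0.39–200 uM (10 concentrations, duplicate) in 0.5% DMSO. Fixed with 3.7% formaldehyde and Hoechst 33342-stained. Imaged at 20x; nuclear count gives cell number, fitted bidirectionally versus DMSO.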

Test [10] is described as follows: APR_HepG2_P-H2AX_72hr: Apredica 72-hour HepG2 Assay for H2AX Phosphorylation (AID 2282916).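 Also: phospho-histone H2A.x immunostain intensity per cell marking DNA damage.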 As to conditions: imaging, actives raise or lower the signal. The method in brief: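 Human hepatoma HepG2 cells are dosed across ten concentrations (0.39 to 200 uM, 0.5% v/v DMSO) and incubated 72 hr. Phospho-histone H2A.x is then detected by antibody staining alongside c-Jun and Hoechst, and quantified by automated fluorescence imaging.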

A short description of test [11]: APR_HepG2_MitoMembPot_72hr: Apredica 72-hour HepG2 Assay for Mitochondrial Membrane Potential (AID 2282917). As to conditions: imaging, actives raise or lower the signal. The method in brief:
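HepG2 cells dosed 72 hr with compound at 0.39–200 uM in duplicate, 0.5% v/v DMSO final. Mitochondria stained with 250 nM MitoTracker Red CMXRos for 30 min before formaldehyde fixation, imaged by high-content fluorescence; bidirectional fit versus DMSO.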

The nature of test [12]: APR_HepG2_MicrotubuleCSK_72hr: Apredica 72-hour HepG2 Assay for Microtubule CSK Stabilty (AID 2282919). As to conditions: HepG2 microtubule cytoskeleton, high-content imaging, actives raise or lower the signal. The method in brief:
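HepG2, 72 hr cmpd exposure, 0.39–200 uM (10 pts, duplicate), 0.5% DMSO. 3.7% formaldehyde fix, 0.5% Triton perm, anti-alpha-tubulin/Cy5 plus Hoechst. HCS fluorescence intensity; bidirectional fit vs DMSO baseline; taxol as positive control.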

The nature of test [13]: APR_HepG2_P-H2AX_24hr: Apredica 24-hour HepG2 Assay for H2AX Phosphorylation (AID 2282920). Conditions: high-content imaging, actives raise or lower the signal. The procedure, abridged:
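HepG2, 24 hr, cpd 0.39–200 uM (10 conc, duplicate), DMSO 0.5% v/v final. Fix 3.7% formaldehyde, Triton X-100 permeabilize, anti-phospho-H2A.x 1:200 + Hoechst 2 ug/mL. Imaged, bidirectional fit vs DMSO.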

The nature of test [14]: APR_HepG2_StressKinase_72hr: Apredica 72-hour HepG2 Assay for Stress Kinase (AID 2282921). Conditions: HepG2 stress kinase (phospho-c-Jun) imaging, actives raise or lower the signal. The procedure, abridged: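 After a 72 h compound treatment spanning 0.39 to 200 uM, formaldehyde-fixed cells are labelled for phosphorylated c-Jun and nuclei, imaged by automated fluorescence microscopy, and activity is fitted in both directions relative to DMSO controls.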

The nature of test [15]: APR_HepG2_StressKinase_24hr: Apredica 24-hour HepG2 Assay for Stress Kinase (AID 2282922). Conditions: HepG2 stress kinase (phospho-c-Jun) imaging, actives raise or lower the signal. The method in brief:
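Read-out: phospho-c-Jun immunofluorescence (Cy3 secondary) quantified by high-content imaging at 20x, nuclei defined by Hoechst 33342. Human HepG2 liver cells dosed 24 hr, 0.39–200 uM, DMSO 0.5% v/v; gain or loss of signal fitted relative to DMSO.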

The nature of test [16]: APR_HepG2_p53Act_72hr: Apredica 72-hour HepG2 Assay for p53 Activation (AID 2282923).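 Also: average cellular p53 protein immunofluorescence intensity in HepG2 cells.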 As to conditions: high-content imaging, actives raise or lower the signal. The method in brief:
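Imaging-based endpoint: after 72 hr compound exposure (up to 200 uM, 0.5% DMSO), fixed and permeabilized monolayers were labelled with anti-p53 antibody and imaged; signal change in either direction was fitted relative to DMSO controls.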

A short description of test [17]: APR_HepG2_MitoMass_72hr: Apredica 72-hour HepG2 Assay for Mitochondrial Mass (AID 2282924).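 Also: MitoTracker Red CMXRos stain intensity per cell imaged as mitochondrial mass.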 Conditions: high-content imaging, actives raise or lower the signal. The method in brief: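 Read-out: MitoTracker Red fluorescence intensity from automated imaging (20x, six fields per well) in human HepG2 liver cells. Dosing ran 72 hr, 0.39–200 uM, 0.5% DMSO; bidirectional curve fitting versus DMSO baseline.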

A short description of test [18]: APR_HepG2_NuclearSize_72hr: Apredica 72-hour HepG2 Assay for Nuclear Size (AID 2282925). As to conditions: high-content imaging, actives raise or lower the signal. The procedure, abridged: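 Read-out: nuclear diameter from Hoechst 33342 images (ArrayScan, 20x, six fields/well), via cell-cycle image analysis. HepG2 were dosed 0.39–200 uM for 72 hr in 0.5% DMSO. Bidirectional fit relative to DMSO.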

Test [19] is described as follows: APR_HepG2_MitoticArrest_24hr: Apredica 24-hour HepG2 Assay for Mitotic Arrest (AID 2282910). Conditions: high-content imaging, actives raise or lower the signal. The method in brief: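 HepG2, 24 hr dosing, 0.39–200 uM, 0.5% DMSO final. Formaldehyde-fixed, Triton-permeabilised, anti-phospho-histone H3 plus Hoechst. ArrayScan imaging at 20x; bidirectional fit vs DMSO baseline.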

Test [20] in a line: APR_HepG2_MitoticArrest_72hr: Apredica 72-hour HepG2 Assay for Mitotic Arrest (AID 2282918). Conditions: high-content imaging, actives raise or lower the signal. The procedure, abridged:
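Read-out is phospho-histone H3 immunofluorescence with Hoechst nuclear segmentation, imaged at 20x. Human HepG2 liver cells received ten concentrations (0.39–200 uM, final DMSO 0.5% v/v) for 72 hr before fixation. Gain or loss of signal was fitted relative to DMSO.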

The source made the active and inactive calls. The calls were made as follows: active = hit-call score of the fitted dose curve at least 0.9, where 1 is the maximum; inactive = score below 0.9.

As a reminder, the AC50 is the concentration giving half of the maximal activity seen. As for `O=P(OC(CCl)CCl)(OC(CCl)CCl)OC(CCl)CCl`, the molecule was classed as inactive in test [1], in test [4], in [5], in test [7], in test [12] and in test [15]. Moreover, the result in test [16], in test [17] and in [18] was inactive. For the same molecule, the concentration at half-maximal activity (AC50) in test [2] is 48 µM (active); in test [3], 55.6 µM (active); in test [6], 49.4 µM (active); in test [8], 49.1 µM (active); in test [9] it was 47.1 µM (active); in test [10], 47.5 µM (active). Moreover, the results for the AC50 in [11], in [13] and in test [14] were 50 µM (active), 43.4 µM (active) and 59.2 µM (active), respectively.

Take `CN(C)c1ccc(Cc2ccc(N(C)C)cc2)cc1`: the outcome in test [1], in [2], in test [3], in [4], in test [19] and in test [6] was inactive. Moreover, the call in [7], in test [10], in [13], in [14], in [15] and in [16] was inactive. For the same molecule, the result in [17] and in [18] was inactive. For the same molecule, the concentration at half-maximal activity (AC50) is 55.9 µM (active) in test [5], 50.8 µM (active) in test [8], 30.7 µM (active) in [20] and 37.4 µM (active) in test [12].

As for `Nc1nc2ncc(CNc3ccc(C(=O)N[C@@H](CCC(=O)O)C(=O)O)cc3)nc2c(=O)[nH]1`, the molecule was called inactive in [1], in test [2], in [3], in [4], in test [5] and in [6]. In addition, the call in test [7], in [8], in [9], in test [10], in test [12] and in test [13] was inactive. Further, the result in [14], in [15], in test [16], in [17] and in test [18] was inactive.

On to `CCCC(=O)OCC`, for which the outcome in test [1], in test [2], in test [3], in test [4], in [5] and in test [6] was inactive. Also, the molecule was classed as inactive in [7], in test [8], in test [9], in test [10], in [12] and in test [13]. Moreover, the outcome in test [14], in test [15], in test [16] and in test [17] was inactive.

In the case of `CCOC(=O)c1ccc(C2CCC(NC[C@H](O)COc3ccc(O)c(NS(C)(=O)=O)c3)CC2)cc1` (some centres not stated), the molecule was called inactive in test [1], in test [2], in test [8], in [11], in [14] and in test [17]. Also, the AC50 in [3] was 32.3 µM (active); in test [4], 90.2 µM (active); in test [5] it was 86.9 µM (active); in [6] it was 28.1 µM (active); in [7], 26.2 µM (active); in test [10], 14 µM (active). Further, the AC50 is 20.3 µM (active) in test [20]; 41.9 µM (active) in test [12]; 40 µM (active) in [13]; 28.3 µM (active) in [15]; 14.5 µM (active) in test [16].

On to `CC/C(=C\C(=N/O)C(N)=O)C(C)[N+](=O)[O-]` (configuration not stated), for which the molecule was classed as inactive in test [1], in test [2], in test [3], in [4], in test [5] and in test [6]. For the same molecule, the call in test [7], in test [8], in test [10], in test [11], in test [12] and in test [13] was inactive. Moreover, the molecule was classed as inactive in test [14], in test [15], in test [16] and in test [17].

As for `O=C(CCCCCCCCc1cccnc1)N1CCC(C=C(c2ccccc2)c2ccccc2)CC1`, the molecule was called inactive in [1], in [2], in test [3], in test [4], in [5] and in test [6]. Also, the call in test [7], in [8], in test [10], in [11], in test [20] and in [12] was inactive. Besides, the call in test [13], in test [14], in [15], in [16] and in test [17] was inactive.

For the molecule `O=C(O)CCN(C1(C(=O)NO)CCCC1)S(=O)(=O)c1ccc(Oc2ccc(F)cc2)cc1`, the call in test [1], in test [2], in test [3], in [4], in [5] and in [6] was inactive. Besides, the call in test [7], in [8], in [9], in test [10], in [20] and in test [12] was inactive. Moreover, the result in test [13], in test [14], in test [15], in test [16], in test [17] and in [18] was inactive.
